The full ranking holds about 33,000 sequences; the median of “E-score (-0.5 to 0.5)” is about -0.032, and the highest 2% start at about 0.36. The sample holds the highest values, similar sequences and a random draw of the others, so the mix is not that of the screen.
Target: T1, Sko1 (UniProt Q02100)
T1 sequence: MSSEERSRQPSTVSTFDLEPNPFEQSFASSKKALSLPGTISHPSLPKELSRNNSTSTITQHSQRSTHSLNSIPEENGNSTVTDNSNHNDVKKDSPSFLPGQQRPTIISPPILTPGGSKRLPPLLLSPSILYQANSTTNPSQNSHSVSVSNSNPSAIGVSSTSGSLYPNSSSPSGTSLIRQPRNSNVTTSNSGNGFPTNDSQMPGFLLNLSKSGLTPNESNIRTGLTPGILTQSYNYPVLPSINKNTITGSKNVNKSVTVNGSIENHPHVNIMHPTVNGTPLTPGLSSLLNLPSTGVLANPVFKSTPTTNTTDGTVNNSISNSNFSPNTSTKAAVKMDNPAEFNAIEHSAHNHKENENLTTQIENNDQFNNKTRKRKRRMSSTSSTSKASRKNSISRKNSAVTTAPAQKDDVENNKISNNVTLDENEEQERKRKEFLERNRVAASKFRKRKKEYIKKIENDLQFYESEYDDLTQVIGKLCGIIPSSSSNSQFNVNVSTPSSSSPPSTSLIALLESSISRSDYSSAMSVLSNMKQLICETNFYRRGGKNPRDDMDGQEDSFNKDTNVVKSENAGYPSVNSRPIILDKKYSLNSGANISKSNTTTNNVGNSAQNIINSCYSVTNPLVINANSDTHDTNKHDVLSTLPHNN
Experiment: PBM E-score (8-mer binding enrichment) (E-score (-0.5 to 0.5)); higher = stronger / more preferred TF binding
Details: protein concentration: 200 nM; construct: GST-full length
Procedure: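 Universal 'all 10-mer' protein binding microarrays (Agilent AMADID 015681) probed with GST-tagged S. cerevisiae TFs (full-length or DBD) made by in vitro transcription/translation (PURExpress), about 100-200 nM. Bound TF was detected with fluorescent anti-GST. Each ungapped 8-mer (which stands for itself and its reverse complement) is scored by the PBM enrichment score (E-score), a modified Wilcoxon-Mann-Whitney statistic from -0.5 to +0.5, computed with the Universal PBM Analysis Suite. Scale: above 0.35 generally sequence-specific binding.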

Sequence	PBM E-score
AAGTAAAT	0.139
AATTACAT	0.375
ACCGTATG	0.105
AACGTATG	0.431
CGCAGTAC	0.118
GAAAGTGC	-0.11
TCGTACGA	0.282
AATACGCG	0.287
ACGTCTAC	0.368
AATACGGA	0.138
CCGTGTCG	-0.319
ACTAGTGC	-0.13
ACGTGTTC	0.36
ACGTACTC	0.432
TCACTGCA	0.175
CGTGCGCA	0.205
GCGTACGA	0.238
ATCGTCGC	0.0155
GTATGTCA	0.398
ATGACGAC	0.466
CCCCAACC	-0.062
CTGACATC	0.21
AATACGAA	0.324
ACATTCTA	0.293
ATTACATG	0.324

Sequence	PBM E-score
CCCGTACG	0.0984
AGTTGCCC	-0.107
GATCCACA	-0.0832
GAGAAACC	-0.146
AGGAGGTC	-0.24
TTACGCAA	0.466
ACGTCGAC	0.385
CTCACGCA	0.28
AAGATGAC	0.337
AATGATGA	0.328
GGTAAATA	0.0846
AACTTACA	0.0844
CCCGGGTC	-0.204
AACTGAAG	0.0972
ACTACGGG	-0.221
GCGTAAAA	0.279
AAGTATTG	0.15
ACGCACGC	0.316
AACCCACC	-0.0866
CCGTGTGA	-0.0471
ACACGGGT	-0.189
ATACTTTC	0.0725
ACGCAACT	0.355
AATCCTGG	-0.199
ATGATGAA	0.321

Sequence	PBM E-score
AGAGTAGC	-0.00834
ACGTACAA	0.414
ACCTGGCG	-0.109
ATACGGAT	0.111
ACGTTGTA	0.394
TACTGAAA	0.219
ATAATAGG	0.114
CGTCACAG	0.438
GCAGTCAC	-0.0169
ACCTTTCC	-0.271
CGTTAATC	0.168
CCGTAAGA	-0.0187
CTTACATC	0.202
AGGTAAAT	0.131
GGATTCAC	-0.215
GCAAAGAC	0.00382
ACGCCACC	0.0629
CACGCGTA	0.311
AATGACCA	0.0136
GGCGTAGA	0.118
CGTGAGAA	0.117
ATCCGTAA	0.0757
AAATACGA	0.302
CGTCACTC	0.418
CGAGCACG	0.0337

Sequence	PBM E-score
ACGTAGCC	0.388
GTAGGGGA	-0.186
CGTACATA	0.378
CGCGTCAA	0.34
CCGTAGTA	-0.0427
AGACTCAT	0.183
GCCATCCC	-0.319
AGTAGTCC	0.0244
ATGACACC	0.26
ACCTGTCC	-0.267
CCGTGTAC	-0.0602
CCATTACA	0.089
AATGAGCG	0.0936
TAATTCTA	0.227
AATGATGG	0.189
GAACGTTA	0.18
ACGTACGT	0.473
ATCCGTCG	-0.197
ACGTGTGG	0.395
CCTGACGC	0.0655
AAATGATA	0.266
AGTCGTCC	-0.114
AGAGCGAT	-0.16
CAGCCCTC	-0.334
ACATTACA	0.28

Sequence	PBM E-score
AGCGTATA	0.15
AAACGTGA	0.308
AGGGCGAC	-0.2
TAATGACA	0.364
CTTATGAC	0.374
CTCCAAGA	-0.189
ATTCGCTG	0.0204
CACGTCGG	0.183
GCCGTACA	-0.148
TCGTACAA	0.206
ATGTCGGC	-0.12
ATACATCC	0.0616
CGTGCGAC	0.0911
GTGCGTCA	0.456
ATTACGGG	0.206
GTCGTACA	0.0687
CCTATGAC	0.308
CGAAACTC	-0.0389
GGCGCACC	-0.36
AATATGAC	0.367
AGAGTTCC	-0.269
AGACTATA	0.00094
ACGTACCT	0.377
ATACGTTG	0.391
AATCACGC	0.205

Sequence	PBM E-score
ACCACAGC	-0.195
AACGTGTA	0.247
CCTCGTCC	-0.209
ATCACGCG	0.254
CGACGTAC	0.412
ACGAGACG	0.126
ATGAAATG	-0.059
CCGACTCA	-0.246
AGGCCTGC	-0.301
AGACGTGC	0.241
CGTAGCAC	0.295
GTTTTCTA	0.201
ACACGCAC	0.158
GCGTGTGA	0.107
CTGCACTC	-0.16
AGGTGTTC	-0.0318
CGATCTAA	0.0385
ACAACGTA	0.416
ACGTTTTC	0.396
ACTCGCCT	-0.196
CGGGATAA	0.0877
CGCTTGCA	-0.102
CCGTATAC	0.0259
CAATGATA	0.254
ACATGACG	0.474

Sequence	PBM E-score
CCGTCATC	0.36
GCAACGTA	0.399
AGGACGCC	-0.21
GGACCATA	-0.148
TATCATCA	0.272
CGTATTAG	0.382
AGCGTAAG	0.0565
ACGTAAAT	0.463
CGCGAATA	0.0754
TCTACTAA	0.0947
GACACGTC	0.382
TGGCGTAA	0.414
GGTCGTAA	0.249
ACTACGGC	-0.0407
TCAGAGAA	0.00926
CCTACGTA	0.477
GGTATTAC	0.204
ATACGGAA	0.141
CGTTCTAA	0.131
GCTTACGA	0.238
CACGTGCA	0.329
CTAGAAGA	0.0318
AGTGACTC	-0.0159
